17 molecules from the supplement of paper PMC13380429 can be followed below.

Unmarked numbers belong to inactive results.

The test concerns Vero E6 infected with SARS-CoV-2. As to the kind of experiment: inhibition of SARS-CoV-2 cytopathic effect; higher = more antiviral protection, active = above 15. The conditions noted are these: 48 h.

`CCNC(=O)[C@H]1O[C@@H](n2cnc3c(N)ncnc32)[C@H](O)[C@@H]1O`: the “inhibition of SARS-CoV-2 cytopathic effect” value (“inhibition” below) runs as follows: (1 nM) 3.12%; (8.33 nM) 1.83%; (100 nM) -2.78%; (833.33 nM) -3.3%; (10000 nM) -1.61%.
Turning to `Cc1ccc2c(-c3ccccc3)nc(=O)n(C(C)C)c2c1` [proquazone], the “inhibition” value is 0.68% (1 nM); 0.21% (8.33 nM); -1.31% (100 nM); -2.03% (833.33 nM); -0.55% (10000 nM).
In the same order, the values of `CCCCC(CC)CCC(CC(C)C)OS(=O)(=O)O` (stereo not given) [sodium-tetradecyl-sulfate] are 3.58%, 3.18%, 2.64%, 1.74% and 3.12%.
In the same order, the values of `CC(C)(Oc1ccc(C(=O)c2ccc(Cl)cc2)cc1)C(=O)O` [fenofibric-acid] are 0.66%, -0.84%, 0.44%, 1.29% and -0.37%.
In the same order, the values of `CCCOC(=O)c1ccc(O)cc1` [propyl 4-hydroxybenzoate] are -1.38%, -0.18%, -0.42%, 2.26% and -3.05%.
Regarding `CC[C@@H](C)N(C)C(=O)c1cc2ccccc2c(-c2ccccc2Cl)n1`, the “inhibition” value (1 nM) was -0.84%; the “inhibition” value (8.33 nM) was 0.72%; the “inhibition” value (100 nM) was -0.6%; the “inhibition” value (833.33 nM) is 2.81%; the “inhibition” value (10000 nM) was 2.78%.
Regarding `COc1ccc(-c2ccc3c(N4CCOC[C@@H]4C)nc(N4CCOC[C@@H]4C)nc3n2)cc1CO`, the “inhibition” value is -1.08% (1 nM); -2.46% (8.33 nM); -3.62% (100 nM); -4.35% (833.33 nM); -6.56% (10000 nM).
On to `CNC(=C[N+](=O)[O-])NCCSCc1ccc(CN(C)C)o1` [ranitidine], for which the “inhibition” value by setting is: (1 nM) 2.45%; (8.33 nM) 2.26%; (100 nM) 2.56%; (833.33 nM) 0.8%; (10000 nM) 1.08%.
The corresponding values for `CCCCc1ccc(O)cc1O` [rucinol] are -2.6%, -3.11%, 2.12%, -0.13% and 0.4%.
Take `C=C[C@H]1CN2CC[C@H]1CC2C(OC(=O)OCC)c1ccnc2ccc(OC)cc12` (stereo in doubt) [quinine-ethyl-carbonate]: the “inhibition” value is, setting by setting: (1 nM) 0.47%; (8.33 nM) 2.1%; (100 nM) 0.07%; (833.33 nM) 6.66%; (10000 nM) 5.77%.
For `CC(C)(C)c1ccc(-c2nc3ccccc3[nH]2)cc1`, the “inhibition” value runs as follows: (1 nM) -0.43%; (8.33 nM) -0.22%; (100 nM) 1.49%; (833.33 nM) 3.96%; (10000 nM) 4.75%.
With `CC(=O)O[C@@H]1CC[C@@]2(C)[C@@H](CC[C@]3(C)[C@@H]2C(=O)C=C2[C@@H]4[C@@H](C)[C@H](C)CC[C@]4(C)CC[C@]23C)[C@@]1(C)C(=O)O` [acetyl-11-keto-beta-boswellic-acid], the “inhibition” value runs as follows: (1 nM) -1.38%; (8.33 nM) -3.19%; (100 nM) -1.26%; (833.33 nM) -0.71%; (10000 nM) -0.995%.
As for `O=C(O)CCC(=O)OC[C@@H](NC(=O)C(Cl)Cl)[C@H](O)c1ccc([N+](=O)[O-])cc1` [chloramphenicol-sodium-succinate], the “inhibition” value is 3.1% (1 nM); -0.01% (8.33 nM); 2.32% (100 nM); 3.18% (833.33 nM); 1.6% (10000 nM).
With `COc1cc2c(cc1Cc1cccc(Cl)c1F)c(=O)c(C(=O)O)cn2[C@H](CO)C(C)C` [elvitegravir], the “inhibition” value runs as follows: (1 nM) 2.45%; (8.33 nM) 1.56%; (100 nM) 1.54%; (833.33 nM) 1.67%; (10000 nM) -6.71%.
In the same order, the values of `Cc1csc(-c2nnc(Nc3ccc(Oc4ncccc4-c4ccnc(N)n4)cc3)c3ccccc23)c1` are -1.03%, -3.23%, -5.41%, -4.07% and -4.59%.
The corresponding values for `Cc1ccc(C(=O)Nc2ccc(Oc3cc4cnn(C)c4cc3-c3cn[nH]c3)c(F)c2)c(=O)n1-c1ccc(F)cc1` are -0.46%, 1.35%, -1.01%, -1.13% and -2.06%.
In the same order, the values of `C=C1C(=O)O[C@@H]2/C=C(\C)CC/C=C(\C)CC[C@@H]12` [costunolide] are -0.97%, -0.24%, -0.99%, 2.87% and 19.3% (active).
